Assay [1] in a line: A High-Content qHTS Against Drug Library for the Identification of Small Molecules that Inhibit DYT1 Early Onset Primary Dystonia-Associated Cell Pathology (AID 1645839; calls by dose curve; also: series mostly up to about 46 µM). An outline of the steps:
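Cells were seeded and left for 24 h, then dosed with compound alongside tetracycline induction of mutant EGFP-TorsinA. They were incubated for 48 h, fixed in 4% paraformaldehyde, permeabilized and imaged for mislocalization (%pathology) and cell count.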
(In general: Quantitative high-throughput screening tests each substance at several concentrations.)

Assay [2] deals with Cytochrome P450 2D6 (Homo sapiens) (UniProt P10635). Put plainly: Cytochrome P450 family 2 subfamily D member 6 (CYP2D6) small molecule antagonists: luciferase biochemical (cell-free) qHTS assay (AID 1645840; active = well fitted curve in the direction sought with a large enough effect in the repeat runs; an effect the other way counts as inactive or inconclusive; also: nearly all actives have a fitted effect of over 55% in size; also: potency is read from the fitted curve at half-maximal effect). In outline:
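P450-Glo CYP2D6 system: proluciferin substrate converted by enzyme to luciferin, read by luminescence proportional to activity. Enzyme-substrate mix with compound 10 min at room temperature, then NADPH regeneration 1 h before detection reagent.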

Assay [3] deals with Cytochrome P450 2C9 (Homo sapiens) (UniProt P11712). Description: Cytochrome P450 family 2 subfamily C member 9 (CYP2C9) small molecule antagonists: luciferase biochemical (cell-free) qHTS assay (AID 1645842; active = well fitted curve in the direction sought with a large enough effect in the repeat runs; an effect the other way counts as inactive or inconclusive; also: nearly all actives have a fitted effect of over 55% in size; also: potency is read from the fitted curve at half-maximal effect). In outline: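 P450-Glo CYP2C9 system: proluciferin substrate with enzyme in mix containing 0.4% BSA, 10 min at room temperature, then NADPH regeneration solution added and incubated 1 h at 37C. Detection reagent stopped reaction; luminescence read after 20 min as RLU.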

The nature of assay [4]: Primary qHTS for inhibitors of nuclear receptor binding SET domain protein 2 (NSD2) in an isogenic RCH-ACV NSD2 p.E1099K mutant (9B) (AID 1645876). Also: nearly all actives have a fitted effect of over 70% in size. Also: potency is read from the fitted curve at half-maximal effect.
The nature of assay [5]: Primary qHTS for inhibitors of nuclear receptor binding SET domain protein 2 (NSD2) in an RCH-ACV wild type WT cells (2C) (AID 1645877). Also: nearly all actives have a fitted effect of over 70% in size. Also: potency is read from the fitted curve at half-maximal effect.

Results filed as inconclusive are left out. Unmarked numbers belong to inactive results. Calls of active or inactive are those of the source. Unless noted, calls follow the shape of the dose curve; as a rule, active = well fitted curve in the direction sought with a large enough effect; inconclusive = small, poorly fitted or top-dose-only effect, or another doubt; inactive = no such curve, though single readings can be large; an effect the other way counts as inactive or inconclusive.

Sequence of Cytochrome P450 2D6 (Homo sapiens) (P10635 whole entry, looked up): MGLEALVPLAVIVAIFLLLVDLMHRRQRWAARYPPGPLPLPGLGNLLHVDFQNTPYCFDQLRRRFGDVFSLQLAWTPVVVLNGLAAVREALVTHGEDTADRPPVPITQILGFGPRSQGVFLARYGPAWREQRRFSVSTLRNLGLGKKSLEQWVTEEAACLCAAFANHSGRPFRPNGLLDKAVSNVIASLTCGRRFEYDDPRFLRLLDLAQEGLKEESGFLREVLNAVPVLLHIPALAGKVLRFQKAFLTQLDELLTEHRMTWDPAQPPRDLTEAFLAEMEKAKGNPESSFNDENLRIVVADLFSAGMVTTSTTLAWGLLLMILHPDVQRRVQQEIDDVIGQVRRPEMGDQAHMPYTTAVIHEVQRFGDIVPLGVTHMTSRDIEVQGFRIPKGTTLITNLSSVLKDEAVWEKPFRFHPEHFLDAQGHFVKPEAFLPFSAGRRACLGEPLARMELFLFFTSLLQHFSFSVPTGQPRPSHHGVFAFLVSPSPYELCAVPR
Sequence of Cytochrome P450 2C9 (Homo sapiens) (P11712 whole entry, looked up): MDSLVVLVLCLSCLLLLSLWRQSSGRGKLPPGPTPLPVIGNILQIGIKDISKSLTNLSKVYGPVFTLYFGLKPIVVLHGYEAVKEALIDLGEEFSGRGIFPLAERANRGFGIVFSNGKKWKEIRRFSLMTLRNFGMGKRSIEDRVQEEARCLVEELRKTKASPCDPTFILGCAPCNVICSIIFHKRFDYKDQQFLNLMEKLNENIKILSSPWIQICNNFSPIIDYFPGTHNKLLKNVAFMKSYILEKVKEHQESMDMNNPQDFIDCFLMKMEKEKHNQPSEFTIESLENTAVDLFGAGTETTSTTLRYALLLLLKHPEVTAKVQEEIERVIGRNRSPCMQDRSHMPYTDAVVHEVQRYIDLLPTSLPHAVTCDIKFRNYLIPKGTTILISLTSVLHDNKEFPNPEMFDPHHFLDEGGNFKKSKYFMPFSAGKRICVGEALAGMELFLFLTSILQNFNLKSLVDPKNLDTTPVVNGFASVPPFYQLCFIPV

For `O=C(/C=C/c1ccccc1)OCc1ccccc1`, the Potency result in assay [1], in assay [2], in assay [4] and in assay [5] was “inactive” throughout. Moreover, in assay [3], the Potency was 12.3 µM (active).

Regarding `Cc1cc(-n2nc3ccc(Cl)cc3n2)c(O)c(C(C)(C)C)c1`, the Potency result in assay [1], in assay [2], in assay [3], in assay [4] and in assay [5] was “inactive” in each case.

Regarding `CC(CN(C)C)C(C)(O)Cc1ccc(Cl)cc1` (stereo not given), the Potency result in assay [1], in assay [3], in assay [4] and in assay [5] was “inactive” in each case. Further, in assay [2], the Potency was 12.3 µM (active).

Turning to `CN1CC(=O)NC1=N`, the Potency result in assay [1], in assay [2], in assay [3], in assay [4] and in assay [5] was “inactive” each time.

Regarding `CC[N+](C)(CC)CCOC(=O)C1c2ccccc2Oc2ccccc21`, the Potency result in assay [1], in assay [3], in assay [4] and in assay [5] was “inactive” each time. Further, the Potency in assay [2] is 4.36 µM (active).

Consider `CCOc1cc(NC(C)=O)ccc1C(=O)OC`, for which the Potency entry in assay [1], in assay [2], in assay [3], in assay [4] and in assay [5] was “inactive” each time.

Consider `O=C(OOC(=O)c1ccccc1)c1ccccc1`, for which the Potency result in assay [1], in assay [2], in assay [3], in assay [4] and in assay [5] was “inactive” in each case.

As to `CCCCCCCCCCCCCCCCCCO`, the Potency entry in assay [1], in assay [2], in assay [3], in assay [4] and in assay [5] was “inactive” throughout.

Turning to `CCN(CC)C(=O)c1cccc(C)c1`, the Potency entry in assay [1], in assay [2], in assay [3], in assay [4] and in assay [5] was “inactive” in each case.

Regarding `C/C=C1\[C@H]2C=C(C)C[C@]1(N)c1ccc(=O)[nH]c1C2`, the Potency entry in assay [1], in assay [2], in assay [3], in assay [4] and in assay [5] was “inactive” in each case.

On to `COc1nccnc1NS(=O)(=O)c1ccc(N)cc1`, for which the Potency entry in assay [1], in assay [2], in assay [3], in assay [4] and in assay [5] was “inactive” in each case.

`NS(=O)(=O)c1ccc(NC(=O)CCC(=O)O)cc1`: the Potency entry in assay [1], in assay [2], in assay [3], in assay [4] and in assay [5] was “inactive” in each case.

Turning to `OCC(O)CS` (stereo not given), the Potency result in assay [1], in assay [2], in assay [3], in assay [4] and in assay [5] was “inactive” in each case.

Regarding `C=CCNC(N)=S`, the Potency result in assay [1], in assay [2], in assay [3], in assay [4] and in assay [5] was “inactive” each time.

Consider `Cc1c(I)c(=O)n(-c2ccccc2)n1C`, for which the Potency entry in assay [1], in assay [2], in assay [3], in assay [4] and in assay [5] was “inactive” in each case.

For the molecule `O=C(O)c1ccccc1OP(=O)(O)O`, the Potency result in assay [1], in assay [2], in assay [3], in assay [4] and in assay [5] was “inactive” in each case.

`CCCCCCCCCCC(CO)CCCCCCCC` (stereo not given): the Potency entry in assay [1], in assay [2], in assay [3], in assay [4] and in assay [5] was “inactive” each time.

As to `C[C@]1(Cn2ccnn2)[C@H](C(=O)O)N2C(=O)C[C@H]2S1(=O)=O`, the Potency entry in assay [1], in assay [2], in assay [3], in assay [4] and in assay [5] was “inactive” each time.

For `C[C@@H]1O[C@@H](OC[C@H]2O[C@@H](Oc3c(-c4ccc(O)c(O)c4)oc4cc(O)cc(O)c4c3=O)[C@H](O)[C@@H](O)[C@@H]2O)[C@H](O)[C@H](O)[C@H]1O`, the Potency result in assay [1], in assay [2], in assay [3], in assay [4] and in assay [5] was “inactive” throughout.

For the molecule `CC(=O)Oc1cccc(O)c1`, the Potency entry in assay [1], in assay [2], in assay [3], in assay [4] and in assay [5] was “inactive” in each case.

Consider `CN1CCN(C(=O)C2CCCCC2)CC1`, for which the Potency result in assay [1], in assay [2], in assay [3], in assay [4] and in assay [5] was “inactive” throughout.

On to `Cc1ccsc1C(=CCCN1CCC[C@@H](C(=O)O)C1)c1sccc1C`, for which the Potency entry in assay [1], in assay [2], in assay [3], in assay [4] and in assay [5] was “inactive” in each case.

`NC(=O)N[C@@H](CCC(=O)O)C(=O)O`: the Potency result in assay [1], in assay [2], in assay [3], in assay [4] and in assay [5] was “inactive” in each case.

`CCCC(O)C(CC)CO` (stereo not given): the Potency result in assay [1], in assay [2], in assay [3], in assay [4] and in assay [5] was “inactive” throughout.

Take `CN(C(=O)c1c(O)c2ccccc2n(C)c1=O)c1ccccc1`: the Potency result in assay [1], in assay [2], in assay [3], in assay [4] and in assay [5] was “inactive” throughout.

Take `NC(=O)CCCCC1CCSS1` (stereo not given): the Potency entry in assay [1], in assay [2], in assay [3], in assay [4] and in assay [5] was “inactive” each time.

Take `CC(=O)Nc1ccc(C(=O)O)cc1`: the Potency result in assay [1], in assay [2], in assay [3], in assay [4] and in assay [5] was “inactive” throughout.

For the molecule `COc1ccc(Cc2cnc(N)nc2N)cc1OC`, the Potency entry in assay [1], in assay [2], in assay [3], in assay [4] and in assay [5] was “inactive” in each case.

With `c1ccc2[nH]ccc2c1`, the Potency result in assay [1], in assay [2], in assay [3], in assay [4] and in assay [5] was “inactive” throughout.

For the molecule `COC(=O)N/N=C/c1c[n+]([O-])c2ccccc2[n+]1[O-]`, the Potency entry in assay [1], in assay [2] and in assay [3] was “inactive” in each case. Moreover, the results for the Potency in assay [4] and in assay [5] were 23.7 µM (active) and 7.5 µM (active), respectively.

Take `O=S1(=O)OC(c2ccc(O)cc2)(c2ccc(O)cc2)c2ccccc21`: the Potency entry in assay [1], in assay [2], in assay [4] and in assay [5] was “inactive” each time. Moreover, the Potency in assay [3] is 1.95 µM (active).

Turning to `NCC1CCC(C(=O)Oc2ccc(CCC(=O)O)cc2)CC1` (stereo not given), the Potency entry in assay [1], in assay [2], in assay [3], in assay [4] and in assay [5] was “inactive” each time.

`Nc1ccc(S(=O)(=O)c2ccc(N)cc2)cc1`: the Potency result in assay [1], in assay [2], in assay [3], in assay [4] and in assay [5] was “inactive” in each case.

For `COc1cc(C(=O)NCCCCCC(=O)O)cc(OC)c1OC`, the Potency entry in assay [1], in assay [2], in assay [3], in assay [4] and in assay [5] was “inactive” in each case.

For the origin of these results see PubChem BioAssay (NCATS).
